Assay outcomes as filed in PubChem BioAssay.
An excerpt weighted towards active compounds, which were near 10% of everything screened.
G9a block: blocks human histone lysine methyltransferase G9a | Q96KQ7 | G9a H3K9 monomethylation, AlphaScreen, 2 h | Potency, µM (doses to about 102 µM), for inactives: top-dose activity, negative = inhibition, hits mostly inhibitors | actives 8.8% (n = 350,000); further: on the % scale 0 is the no-effect control and ±100 the full control effect; nearly all actives have a fitted effect of over 75% in size
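Signal arises when biotinylated H3K9 peptide, once monomethylated, bridges streptavidin donor and antibody-captured acceptor beads. Enzyme at 20 nM was preincubated 15 min with test compounds; peptide 500 nM and SAM 20 uM then reacted for 2 h.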
HP1b chromo inh: inhibitors of HP1-beta chromodomain binding to methylated histone tails; P83916; Potency, µM (top dose mostly 114 µM), for inactives: top-dose activity change, negative = inhibition, most hits filed as inhibitors; AlphaScreen HP1-beta / biotin-H3K9me3 peptide binding; actives 0.56% (n = 390,000); further: nearly all actives have a fitted effect of over 70% in size
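HP1-beta protein (50 nM final) preincubated 30 min at room temperature with biotinylated H3(1-18)K9me3 peptide (50 nM) in PBS pH 7.4, 0.01% Tween-20, then compound added for 30 min. AlphaScreen streptavidin donor/nickel chelate acceptor beads (10 ug/mL final), 30 min dark, luminescence read.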
JMJD2A Tudor: inhibitors of human JMJD2A Tudor domain | AlphaScreen JMJD2A-Tudor / H3K4me3 peptide binding | Potency, µM (series often up to 114 µM), inactives show at the top dose activity change, negative = inhibition, actives largely listed as inhibitors | actives 4.4% (n = 390,000) | AID 504339; further: on the % scale 0 is the no-effect control and ±100 the full control effect; nearly all actives have a fitted effect of over 50% in size
BAZ2B block: inhibitors of human BAZ2B bromodomain; Q9UIF8; AlphaScreen BAZ2B-H3K14Ac peptide displacement; Potency, µM (doses to about 114 µM), for the others: at the top dose activity change, negative = inhibition, most hits filed as inhibitors; actives 4.4% (n = 360,000); AID 504333; further: on the % scale 0 is the no-effect control and ±100 the full control effect; nearly all actives have a fitted effect of over 60% in size
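Inhibition is scored as reduced AlphaScreen emission. The BAZ2B/b-H3(5-23)K14Ac complex (50 nM each) in PBS pH 7.4, 0.01% Tween-20 meets compound (up to 110 uM) for 30 min at RT before bead addition.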
GLS inh: glutaminase GLS (human) inhibition | O94925 | GLS enzymatic activity, qHTS titration | Potency, µM (highest dose often 45.5 µM), inactives show top-dose activity change, negative = inhibition, actives largely listed as inhibitors | actives 0.21% (n = 410,000); further: on the % scale 0 is the no-effect control and ±100 the full control effect
Target sequence (O94925 whole entry, looked up): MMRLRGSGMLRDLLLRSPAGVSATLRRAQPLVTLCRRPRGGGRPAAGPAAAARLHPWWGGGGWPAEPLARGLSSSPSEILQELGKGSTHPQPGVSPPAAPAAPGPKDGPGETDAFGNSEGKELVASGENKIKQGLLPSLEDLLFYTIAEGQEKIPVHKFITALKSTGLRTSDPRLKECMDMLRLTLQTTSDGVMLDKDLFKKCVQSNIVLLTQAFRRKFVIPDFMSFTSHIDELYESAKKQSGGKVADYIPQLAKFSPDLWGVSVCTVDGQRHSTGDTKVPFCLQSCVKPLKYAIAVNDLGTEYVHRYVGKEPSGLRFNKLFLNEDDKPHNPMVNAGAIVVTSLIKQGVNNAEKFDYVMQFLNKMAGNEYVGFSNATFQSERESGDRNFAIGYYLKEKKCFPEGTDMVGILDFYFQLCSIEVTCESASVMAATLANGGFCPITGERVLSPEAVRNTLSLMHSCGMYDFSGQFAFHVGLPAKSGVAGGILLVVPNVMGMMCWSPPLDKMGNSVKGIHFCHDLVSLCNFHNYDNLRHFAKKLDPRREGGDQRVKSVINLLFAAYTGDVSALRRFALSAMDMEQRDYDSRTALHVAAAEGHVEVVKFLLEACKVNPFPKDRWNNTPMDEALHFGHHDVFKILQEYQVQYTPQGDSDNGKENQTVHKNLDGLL
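Enzyme dispensed in phosphate buffer (45 mM, pH 8.2, 0.02% Tween-20), compounds pinned in, then 1 mM L-glutamine solution and the glutamate oxidase–HRP–Amplex Red mix added; fluorescence read immediately and again after 30 min at room temperature.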
The depositor's hits bear a star; ? = inconclusive; . = no result shown; [ ] = another dose, or the depositor's remark. The call rests on the fitted dose curve; in most records, active means well fitted curve in the direction sought with a large enough effect; inconclusive means small, poorly fitted or top-dose-only effect, or another doubt; inactive means no such curve, though single readings can be large; an effect the other way counts as inactive or inconclusive. Potency means the concentration at half of the fitted maximal effect.

SMILES	G9a block	HP1b chromo inh	JMJD2A Tudor	BAZ2B block	GLS inh
CCCOc1ccc(/C=c2\sc3nc(-c4ccco4)nn3c2=O)cc1OCC	?	-13.5%	?	-14.8%	0.7%
COc1ccc(C2=NN(C(=O)CSc3nnc(-c4ccccc4F)o3)C(c3ccco3)C2)cc1 (centres undefined)	44.7µM*	1.6%	-15.6%	-7.3%	-6.6%
CC(=O)c1c(C)[nH]c(-c2ccccc2)nc1=S	3.55µM*	43.5%	-3.4%	-36.4%	-14.8%
Cc1cccc(NNC(=O)c2c(F)cccc2Cl)c1	70.8µM*	54.3%	-3.3%	-9.3%	22.5%
c1ccc(COc2ccc(OCCCCN3CCCC3)cc2)cc1	22.4µM*	?	1.41µM*	56.2µM*	7.1%
Cc1ccc(NCc2ccc(C)s2)cc1	.	.	.	27.8%	.
COc1ccc(N2CCN(C(CNC(=O)C3CCCCC3)c3ccco3)CC2)cc1 (centres undefined)	44.7µM*	?	-32.4%	-7.3%	32.3%
Cc1ccc(-c2csc(C(O)c3ccc(F)c(F)c3)n2)cc1C (centres undefined)	.	.	.	.	6.0%
CCOC(=O)CSc1ccc2nnc(-c3ccccc3)n2n1	-9.8%	26.8%	-13.5%	0.4%	0.7%
CCc1ccc2[nH]c(=O)c(CN(CC3CCCO3)C(=S)NCc3ccco3)cc2c1 (centres undefined)	.	-6.6%	?	?	6.9%
CC(=O)c1cccc(CN2CCC(CO)(CCCc3ccccc3)CC2)c1	.	40.0%	-13.4%	-2.3%	4.3%
CC1=CC2=NC(=O)/C(=C\c3cccn3CCOc3ccccc3C)C(=N)N2O1	-49.2%	-23.9%	?	?	12.0%
Cc1cc(CNC(=O)CC2C(=O)NCCN2Cc2ccccc2)nn1C (centres undefined)	44.7µM*	51.4%	-9.7%	-2.3%	1.9%
CCCCNC(=O)CN1C(=O)c2c(c3ccccc3n2C)C1c1ccc(OC)cc1 (centres undefined)	-1.5%[59 µM]	30.4%	0.0%	-4.2%	4.0%
COc1ccccc1C(=O)NNC(=O)C(=O)NCc1ccccc1	28.2µM*	23.0%	?	-34.1%	12.9%
COC(=O)C1=C(C)N(Cc2ccco2)C(=O)C1	?	23.8%	-12.9%	0.1%	?
CCn1c(-c2cc(-c3cc(OC)ccc3OC)nc3ccccc23)n[nH]c1=S	3.55µM*	28.0%	20µM*	?	-10.4%
CC(Sc1nc(-c2ccccc2)cc(C(F)(F)F)n1)C(=O)Nc1sc2c(c1C(N)=O)CCC2 (centres undefined)	?	44.2%	-19.9%[57.1 µM]	-33.8%	6.8%
Cc1ccc(-c2noc(-c3ccc(NC4CCCC4)c([N+](=O)[O-])c3)n2)cc1	1.0%[59 µM]	49.9%	-26.8%	?	-7.5%
C=CCN1CCc2nc(N)sc2CC1	15.8µM*	18.3%	-13.7%	-3.0%	37.7%
Cc1ccc(C(=O)N2CCN(c3ccc(F)cc3)CC2)cc1NC(=O)c1nsc2ccccc12	-39.2%[59 µM]	3.8%[57 µM]	-34.7%	-17.4%	-4.7%
COc1ccc(N2CC(C(=O)N/N=C/c3cc([N+](=O)[O-])ccc3O)CC2=O)cc1 (centres undefined)	-37.0%	46.8%	79.4µM*	35.5µM*	-4.6%
Cc1ccc2nc(-c3ccc(Cl)c(NC(=O)c4ccc5c(c4)OCCO5)c3)oc2c1	6.6%[59 µM]	35.2%	-11.6%	-14.2%	-12.3%
COc1cc(C2c3cc4c(cc3OC(C)(N3CCCC3)C2C)OCO4)cc(OC)c1OC (centres undefined)	.	-30.7%	?	.	3.1%
O=C(Nc1ccccc1N1CCN(C(=O)c2ccc(Cl)cc2)CC1)c1cccc(F)c1	19.3%	28.3%	-11.0%	-9.8%	4.9%
SMILES	G9a block	HP1b chromo inh	JMJD2A Tudor	BAZ2B block	GLS inh
Cc1ccc2nc(/C(C#N)=C\c3ccc(N4CCCCC4)c([N+](=O)[O-])c3)[nH]c2c1	14.1µM*	?	5.62µM*	44.7µM*	4.2%
NS(=O)(=O)c1ccc(NC(=O)COC(=O)CNC(=O)C23CC4CC(CC(C4)C2)C3)cc1	-5.1%	50.4%	-6.5%	1.3%	2.6%
O=C(O)/C=C/C(=O)Nc1ccccc1SC(F)(F)F	8.91µM*	26.9%	-19.5%	0.7%	-1.2%
O=S(=O)(c1ccc(-c2cc(C(F)(F)F)on2)s1)N1CCN(c2ccc(F)cc2)CC1	-3.0%[59 µM]	41.2%	-2.3%	1.1%	-12.0%
COc1ccc(NC(=O)CSc2oc(-c3ccc(F)cc3)nc2S(=O)(=O)c2ccc(C)cc2)c(OC)c1	?	?	?	-20.1%	2.7%
COc1ccc(-c2cc3ccccc3n2CC(O)CN2CCC(C)CC2)cc1 (centres undefined)	?	?	17.8µM*	50.1µM*	7.3%
COc1ccccc1NS(=O)(=O)c1ccc2c(c1)CCC(=O)N2	.	.	7.5%	.	.
CCOc1ccc(-c2nnc(SCC(=O)NCc3ccc(Cl)cc3)o2)cc1	-7.6%[59 µM]	34.5%	-10.6%	?	-12.1%
CC(C)C[C@H]1CN(CCCC[C@@H]2CNC(=O)C(=O)N2CC2CCCCC2)C(=O)C(=O)N1CC1CCCCC1	.	.	.	.	-0.7%
O=[N+]([O-])c1c(NCCCO)cc(Sc2nc3ccccc3s2)c2nonc12	?	4.6%	56.2µM*	-0.1%	?
COCCN(C(=O)CSc1nnc(-c2ccc(C)c(C)c2)o1)c1c(N)n(CC(C)C)c(=O)[nH]c1=O	79.4µM*	-2.8%	-11.1%	-3.0%	0.4%
Cc1cnc(C)c(Nc2nc(C(N)Cc3ccc(Cl)cc3)cs2)n1 (centres undefined)	.	.	.	.	5.5%
Cc1cc(C)c2[nH]c(C(=O)Nc3ccc(F)cc3Br)cc2c1	50.1µM*	3.5%	-19.3%	-8.7%	7.3%
COc1ccc(N2CCC(CNC(=S)Nc3c(C)cc(C)cc3C)C2)cc1 (centres undefined)	?	7.08µM*	35.5µM*	20µM*	8.9%
CC1(C)S[C@@H]2[C@H](NC(=O)Cc3ccccc3)C(=O)N2[C@@H]1C(=O)O	24.9%[59 µM]	.	.	.	12.6µM*
COc1ccc(Oc2ncc3nc(CCc4ccccc4)c(=O)n(C4CC4)c3n2)cc1	-2.6%[12.7 µM]	.	.	.	.
COc1cc(/C=C2/SC(=S)N(c3c(C)n(C)n(-c4ccccc4)c3=O)C2=O)ccc1O	6.5%[12.7 µM]	?	?	44.7µM*	-2.8%
COc1cccc(/C(O)=C2/C(=O)C(=O)N(Cc3cccnc3)C2c2ccco2)c1 (centres undefined)	44.7µM*	19.7%	?	-33.9%	-16.5%
O=[N+]([O-])c1cc([N+](=O)[O-])c(Oc2ccccc2F)cc1NN1CCCCC1	.	-17.8%	?	?	9.4%
Clc1ccccc1N1CCN(Cc2c[nH]c3ccccc23)CC1	.	?	20µM*	.	-1.3%
O=C(c1ccc2c(c1)CCC2)N1CCN(Cc2ccccc2)CC1	.	.	.	.	-9.6%
Nc1ccc(-c2nc3ccc(N)cc3o2)cc1	-12.1%	46.7%	-28.3%	-21.8%	-13.3%
O=C(NCCCNC(=O)c1cnccn1)c1ccc(Cl)cc1	-9.2%	0.6%	-10.0%	0.6%	0.0%
[O][C@H]1[C@@H](O)[C@@H](CO)O[C@@H](O[C@@H]2[C@@H]3OC[C@H]2O[C@H](O[C@@H]2[C@@H](O)[C@H](C[C@@H]4[C@@H]5OC[C@H]4O[CH][C@@H]5O)O[C@H](CO)[C@@H]2OS(=O)(=O)O)[C@@H]3OS(=O)(=O)O)[C@@H]1O	15.8µM*	.	.	.	.
CC(=O)c1ccc(NC(=O)c2ccc(-c3nc(COc4ccc(C)cc4)c(C)o3)cc2)cc1	?	44.7µM*	-8.6%	-21.0%	-1.5%
